Screening data from PubChem BioAssay.
Rows were chosen to be rich in hits. Some 3.9% of all compounds tested hit in one or more screens of this group.
CASP6 VEID inh: human caspase-6 inhibitors, primary screen, biochemical, VEID-R110 fluorescence, single point, set 2 | P55212 | 350,000 compounds, 0.53% hits | inhibition, % at 12.5 µM | purified caspase-6, Z-VEID-R110 cleavage fluorescence;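 active = mean inhibition across replicates at least about 35%, with every replicate also reaching that limit, limit read from the data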
Target sequence (P55212 24-179 limits assumed): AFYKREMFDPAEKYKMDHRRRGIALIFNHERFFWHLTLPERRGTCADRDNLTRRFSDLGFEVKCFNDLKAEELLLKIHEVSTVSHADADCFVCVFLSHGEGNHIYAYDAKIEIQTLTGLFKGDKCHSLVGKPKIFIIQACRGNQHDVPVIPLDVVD
Target sequence (P55212 194-293 limits assumed): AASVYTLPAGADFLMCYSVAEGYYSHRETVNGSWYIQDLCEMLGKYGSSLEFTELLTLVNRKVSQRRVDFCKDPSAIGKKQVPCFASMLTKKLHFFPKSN
ALR inh: inhibitors of human ALR sulfhydryl oxidase, primary screen, biochemical, H2O2 detection, HRP-luminol luminescence, single point | purified ALR, DTT oxidation | inhibition, % (no concentration beside the values) | 290,000 compounds, 3.8% hits | AID 485317, 2010;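 active = mean replicate inhibition above about 79%, with every replicate also reaching it, limit read from the data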
Target sequence (P55789 whole entry, looked up): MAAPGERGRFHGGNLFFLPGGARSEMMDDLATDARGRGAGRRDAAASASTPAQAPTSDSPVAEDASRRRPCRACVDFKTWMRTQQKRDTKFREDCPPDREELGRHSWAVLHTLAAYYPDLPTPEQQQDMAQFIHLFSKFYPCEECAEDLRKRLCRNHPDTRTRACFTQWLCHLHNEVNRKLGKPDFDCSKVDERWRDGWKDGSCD
Mot1-301 SUMO: yeast Mot1-301 growth rescue at high temperature, primary screen, SUMOylation pathway inhibitor project, S. cerevisiae, ATP luminescence, 38.5C; S. cerevisiae Mot1-301 growth rescue; percent above DMSO median, 100 means doubled; growth rescue, % at 18.8 µM; 320,000 compounds, 1% hits;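 active = every valid replicate shows activation above 250% relative to neutral control wells; inactive = the rest, any valid replicate at or below 250%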
NSD2 inh: NSD2 histone methyltransferase inhibitors, primary screen, biochemical, AlphaScreen, single concentration, set 2. NSD2 peptide methylation, 120 min. inhibition, % at 12.5 µM. 310,000 compounds, 0.54% hits. Histone-lysine N-methyltransferase NSD2 (Homo sapiens), O96028. AID 743445, 2014; in the data active = inhibition above about 50%
CDK5 inh: inhibitors of human CDK5/p35 kinase, primary screen, biochemical, single concentration. Recombinant CDK5/p35, ADP-Glo luminescence, 60 min. inhibition, % at 10 µM. 330,000 compounds, 0.01% hits;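 active = highest replicate inhibition of at least 50% and at least 75% of replicates reaching 50%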
N-glyco inh: increase of ERlucT glycosylation luciferase signal, primary screen, N-linked glycosylation inhibitor project, D54 ERlucT cells, luminescence, set 2. reporter increase, % at 12.5 µM. D54 ERlucT glycosylation luciferase reporter, 24 h; percent of 100 nM tunicamycin response. AID 588692, 2011. 360,000 compounds, 0.23% hits;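 active = mean luciferase reporter signal, scaled so untreated is 0 and the glycosylation-blocking control 100, at or above a set limit in every replicate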;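 note: luciferase carries N-glycosylation sites so blocking glycosylation raises the light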
Each line names hits and unclear results; the compound was inactive in the other large screens; ! = repeats disagree.

Cc1ccc(C(=O)NCCc2nnc3ccc(SCC(=O)N4CCCC4)nn23)cc1	none
CCNc1nc(NCC)n2c(SCC(=O)Nc3ccc(C)c(C)c3)nnc2n1	CASP6 VEID inh 36.5 (no result: ALR inh)
C[C@@H](NC(=O)C[C@H]1CC[C@@H](NC(=O)Cc2ccccn2)[C@H](CO)O1)c1ccccc1	none (no result: ALR inh, Mot1-301 SUMO, NSD2 inh, CDK5 inh, N-glyco inh)
C[C@H](CO)N1C[C@H](C)[C@H](CN(C)Cc2ccncc2)Oc2c(NS(=O)(=O)c3ccc(Cl)cc3)cccc2C1=O	none (no result: ALR inh, Mot1-301 SUMO, NSD2 inh, CDK5 inh, N-glyco inh)
O=C1CC(NNc2ccccc2)C(=O)N1c1ccccc1 (centres undefined)	ALR inh 100
Nc1nc(N)c(N=O)c(OCC2CCCCC2)n1	ALR inh 92 (no result: NSD2 inh, CDK5 inh)
O=C(NCCCN1CCOCC1)c1cc(-c2ccc(O)cc2)on1	ALR inh 98 (no result: NSD2 inh)
CC(=O)Nc1ccc2c(O)cc(S(=O)(=O)O)cc2c1	none (no result: ALR inh, Mot1-301 SUMO)
Brc1ccc(-c2ncc3ccccn23)cc1	ALR inh 89
CCN1C(=O)CC(NNC(=O)c2ccccc2)C1=O (centres undefined)	none
N#C/C(=C\c1ccc(O)c(O)c1)C(=O)NCCc1ccccc1	ALR inh 98, Mot1-301 SUMO 274 (no result: NSD2 inh)
CC=Cc1ccc2n(c1=O)C[C@@H]1[C@@H](CO)[C@H](C(=O)NCc3ccc(F)cc3)[C@H]2N1CCC (mixture of isomers)	none (no result: ALR inh, Mot1-301 SUMO, NSD2 inh, CDK5 inh, N-glyco inh)
CCCOc1ccc(-c2nc(CSCC(=O)NC3CC3)c(C)o2)cc1	none (no result: CASP6 VEID inh, ALR inh, Mot1-301 SUMO, CDK5 inh, N-glyco inh)
O=C1N/C(=C\c2nc3ccccc3s2)c2ccccc21	Mot1-301 SUMO 353.6 (no result: CASP6 VEID inh, NSD2 inh, CDK5 inh, N-glyco inh)
CN1c2ccc(C3=CCCCC3)cc2[C@H]2[C@H](CCN2C(=O)C2CCCCC2)[C@H]1CO	none (no result: ALR inh, Mot1-301 SUMO, NSD2 inh, CDK5 inh, N-glyco inh)
CCCC(=O)NC(c1ccc(C(C)C)cc1)c1ccc2cccnc2c1O (centres undefined)	none
O=C1[C@@H]2[C@H](C(=O)N1c1ccccc1)[C@@]13COC[C@H](c4ccccc4)N1C(=O)[C@]2(C(=O)NCc1ccccc1)O3	none (no result: ALR inh, Mot1-301 SUMO, NSD2 inh, CDK5 inh, N-glyco inh)
CCCc1cc(-c2n[nH]c(C(=O)OCC)c2-c2cscn2)c(O)cc1O	CASP6 VEID inh 45
C[C@H](CO)N1C[C@H](C)[C@H](CN(C)S(=O)(=O)c2ccccc2)Oc2ccc(NS(=O)(=O)c3ccccc3)cc2C1=O	none (no result: ALR inh, Mot1-301 SUMO, NSD2 inh, CDK5 inh, N-glyco inh)
COc1ccc(NC(=O)Nc2ccc3c(c2)C(=O)N([C@H](C)CO)C[C@H](C)[C@@H](CN(C)C(=O)C2CCCCC2)OCCCC[C@@H](C)O3)cc1	none (no result: ALR inh, Mot1-301 SUMO, NSD2 inh, CDK5 inh, N-glyco inh)
COc1cc(/C=C2\C(=O)NN(c3ccc(C)cc3)C2=O)cc([N+](=O)[O-])c1O	ALR inh 99
O=C(NNC(=S)Nc1ccc(Br)cc1)c1ccccc1Br	ALR inh 99
Cc1noc(NS(=O)(=O)c2ccc(NC(=O)CSc3ncccn3)cc2)c1C	ALR inh 98 (no result: NSD2 inh)
Cc1nnc(SCC(=O)Nc2ccc(Br)cn2)[nH]c1=O	ALR inh 99 (no result: CASP6 VEID inh, Mot1-301 SUMO)
COc1ccc(NC(=S)Nc2ccc3nc(C)c(C)nc3c2)cc1	none (no result: CASP6 VEID inh)
O=C(/C(=N/O)c1ccccc1)c1ccccc1	none (no result: ALR inh, Mot1-301 SUMO)
COc1ccccc1/C=N\Nc1cn[nH]c(=O)c1Cl	none (no result: Mot1-301 SUMO)
O=C1CC(N2CCc3ccccc32)C(=O)N1c1ccc(F)cc1 (centres undefined)	ALR inh 98.9 (no result: Mot1-301 SUMO)
CN(C)c1ccc(NC(=O)CCn2c(=S)oc3ccccc32)cc1	ALR inh 98.3
NC(=O)c1c(NC(=O)CSc2nnc(Cc3ccccc3)n2Cc2ccco2)sc2c1CCC2	ALR inh 87.4 (no result: CASP6 VEID inh)
CS(=O)(=O)c1nsc2nc(=O)c(/C=C3\C=Nc4ccccc43)c(N)n12	ALR inh 90.1
COC(=O)c1ccc(/C=C(\C#N)C(=O)NC(C)c2ccccc2)cc1 (centres undefined)	ALR inh 87
CC(=O)Nc1ccc(NC(=O)CSc2nnnn2-c2ccc(F)cc2)cc1	ALR inh 98
Oc1ccc(/C=N/N(c2ccccc2)c2ccccc2)c(O)c1O	none (no result: ALR inh)
Cc1nnc(SCC(=O)Nc2nc(-c3ccc(F)cc3)cs2)[nH]c1=O	ALR inh 99
